# Experimental data: PubChem BioAssay
# Results filed as inconclusive are left out. The source made the active and inactive calls. Unless noted, no stated cut-off is given here; in the data, active means inhibition above about 80%; inactive means the rest.
# Legend:
# [1] = growth inhibition of DIPG cells – cell-based, MIPE5.0 library, qHTS (AID 1347068; cut-off not given, nearly all actives have IC50 up to about 30 µM;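 on IC50: cells exposed to compound for 48 hours before viability readout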); conditions: SU-DIPG-XXV viability
# [2] = viability loss with induced miR-34 in A549 – imaging, A549 dox-inducible miR-34, nuclei and caspase counts, primary screen (AID 1347080;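 active means compounds whose cell count with miR-34 switched on is under 0.7 times the count with it off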); conditions: A549 miR-34 inducible, Hoechst nuclei count, 48 h
# [3] = MELAS cybrid and Rieske KO viability enhancers – cell-based, MELAS cybrids, Rieske KO mouse fibroblasts, CellTiter-Glo, primary screen (AID 1508586;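 active means mean z-score across replicates of 1.96 or higher in either the MELAS or the Rieske mutant cell line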;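 further: z relative to plate mean and SD of compound and empty wells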); conditions: low glucose
# [4] = growth inhibition, single agent or in combination, cell-based, chromothripsis tumors, cisplatin or BGB combos (AID 1671449); conditions: LFS_MB_P medulloblastoma cells;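 further: cells exposed for 96 hours; 0% = vehicle DMSO and 100% = killing by high DMSO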
# [5] = growth inhibition, single agent and combos, cell-based, chromothripsis tumors, cisplatin or BGB combos (AID 1671450); conditions: HDN33 neuroblastoma cells, stronger effect = higher value;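 further: cells exposed to compound for four days; 0% = vehicle DMSO and 100% = cell killing by high DMSO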
# [6] = growth inhibition, single agents and combos, ICB984, cell-based, cisplatin or BGB combos, synergistic combos for chromothripsis tumors (AID 1671451; call rule not given here;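 further: cells exposed for 96 hours before readout; 0% = vehicle DMSO and 100% = killing by high DMSO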); conditions: ICB984 medulloblastoma cells, drug combinations, stronger effect = higher value
# [7] = growth inhibition, single agents and combos, LFS_MB_1R, cell-based, cisplatin or BGB combos, synergistic combos for chromothripsis tumors (AID 1671452); conditions: LFS_MB_1R medulloblastoma cells, stronger effect = higher value;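 further: cells exposed for 96 hours before readout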
# [8] = growth inhibition, single agents and combos, HTB85, cell-based, BGB or cisplatin IC20 combos, synergistic combos for chromothripsis tumors (AID 1671453); conditions: HTB85 osteosarcoma cells, drug combinations, stronger effect = higher value;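 further: cells exposed for 96 hours before readout; 0% = vehicle DMSO and 100% = high DMSO killing control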
# [9] = growth inhibition, single agents and combos, CRL2098, cell-based, BGB or cisplatin IC20 combos, synergistic combos for chromothripsis tumors (AID 1671454); conditions: CRL2098 osteosarcoma cells, drug combinations, stronger effect = higher value;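 further: cells exposed for 96 h before readout; 0% = vehicle DMSO and 100% = killing by high DMSO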
# [10] = growth inhibition, single agents and combos, HD-MB03, cell-based, BGB or cisplatin IC20 combos, synergistic combos for chromothripsis tumors (AID 1671455; in the data active means inhibition above about 83%;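 further: 0% = vehicle DMSO and 100% = high DMSO as cytotoxic control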); conditions: HD-MB03 medulloblastoma cells, stronger effect = higher value
# [11] = growth inhibition, single agents and combos, UWB1.289, cell-based, BGB or cisplatin combos, synergistic combos for chromothripsis tumors (AID 1671456); conditions: UWB1.289 ovarian carcinoma cells, stronger effect = higher value;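 further: cells exposed to compound for four days; 0% = vehicle DMSO and 100% = killing by high DMSO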
# [12] = growth inhibition, single agents and combos, LFS_MB_2R, cell-based, cisplatin combos, synergistic combos for chromothripsis tumors (AID 1671457); conditions: LFS_MB_2R medulloblastoma cells, stronger effect = higher value;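 further: cells exposed to compound for four days before readout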
# [13] = growth inhibition, MDA-MB-436, cell-based, BGB or cisplatin combos, synergistic combos for chromothripsis tumors (AID 1671458; call rule not given here;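 further: cells exposed for 96 hours; 0% = vehicle DMSO and 100% = killing by high DMSO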); conditions: MDA-MB-436 breast carcinoma growth inhibition, drug combinations, stronger effect = higher value
# [14] = UWB1.289_BRCA1 ovarian cancer growth, cell-based, BGB or cisplatin combinations (AID 1671459); conditions: UWB1.289 BRCA1 ovarian carcinoma, drug combinations, stronger effect = higher value
# [15] = drug combination toxicity in non-malignant astrocytes – cell-based, BGB or cisplatin IC20 combos, cytotoxicity control for chromothriptic childhood tumor combination screen (AID 1671460); conditions: Human astrocytes, viability inhibition, drug combinations, at 0.5 µM, stronger effect = higher value;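 further: cells exposed to compounds for 96 hours before viability readout; 0% = vehicle and 100% = killing control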
# [16] = BT084 cell growth, single and combined drugs, ICGC_MB145, cisplatin and BGB IC40 combos (AID 1671461); conditions: BT084 medulloblastoma cells, drug combinations, stronger effect = higher value;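 further: cells exposed to drugs for 96 hours; 0% = vehicle DMSO and 100% = high DMSO full killing control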
# [17] = RCMB18 cell growth, single agent and combined, cisplatin and BGB IC40 combos (AID 1671462); conditions: RCMB18 medulloblastoma cells, stronger effect = higher value;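 further: cells exposed to compound for four days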
# [18] = CRL1545 cell growth, single agent and combined, cisplatin and BGB IC20 combos (AID 1671464); conditions: CRL1545 osteosarcoma cells, stronger effect = higher value;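 further: cells exposed to compound for 96 hours before readout; 0% = vehicle DMSO and 100% = high DMSO killing control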
# [19] = stronger effect = lower value, cell number ratio, induced over uninduced
# [20] = measured here: relative caspase fold change +Dox/-Dox
# [21] = measured here: total cells with miR-34 induction, stronger effect = lower value
# [22] = measured here: total cells without miR-34 induction
# [23] = measured here: combination with BGB IC40, at 0.05 µM
# [24] = measured here: with BGB IC20 combination, at 0.5 µM
# [25] = measured here: with cisplatin IC20 combination, at 0.5 µM
# [26] = measured here: combination with cisplatin, at 0.5 µM
# [27] = measured here: combination with cisplatin, at 5 µM
structure (smiles),measurement,setting,value
O=C1S/C(=C\c2ccc(OCc3cccc(B(O)O)c3)cc2)C(=O)N1Cc1ccc(F)cc1,IC50,[1],23.5 µM (active)
C=CC(=O)N1CCC(CNc2ncnc(N)c2-c2ccc(Oc3ccccc3)cc2)CC1,outcome,[1],inactive
CCCc1oc(CCC(=O)O)c(C(=O)O)c1C,fold change,[2]; [19],0.885 (inactive)
same,fold change,[2]; [20],0.896
same,cell count,[2]; [21],5170
same,cell count,[2]; [22],5840
COc1ccc(-c2cnc3c(-c4cccc5ncccc45)cnn3c2)cc1,outcome,[1],inactive
same,fold change,[2]; [19],0.802 (inactive)
same,fold change,[2]; [20],0.646
same,cell count,[2]; [21],4530
same,cell count,[2]; [22],5640
same,z-score,"[3]; MELAS cybrid survival, CellTiter-Glo 48 h, stronger effect = higher value",-0.0268 (inactive)
same,z-score,"[3]; Rieske KO mouse fibroblast survival, CellTiter-Glo 72 h",-0.688
C=CC(=O)N1CCC(C2CCNc3c(C(N)=O)c(-c4ccc(Oc5ccccc5)cc4)nn32)CC1 (stereo not drawn),outcome,[1],inactive
CS(=O)(=O)c1ccc(-c2nnc(/C=C/c3nnc(-c4ccc(C#N)cc4)o3)n2-c2ccccc2Cl)nc1,outcome,[1],inactive
same,inhibition,"[4]; at 0.5 µM, stronger effect = higher value",1.48% (inactive)
same,inhibition,"[4]; measured here: combination with BGB IC20, at 0.005 µM",2.99%
same,inhibition,"[4]; measured here: combination with BGB IC40, at 0.005 µM",6.48%
same,inhibition,[4]; [23],30.7%
same,inhibition,"[4]; measured here: combination with cisplatin, at 0.5 µM, stronger effect = higher value",-5.01%
same,inhibition,"[4]; measured here: combination with cisplatin, at 5 µM, stronger effect = higher value",-36.6%
same,inhibition,"[5]; BGB combo, at 5 µM",21%
same,inhibition,[5]; at 0.5 µM,30.9% (inactive)
same,inhibition,"[5]; cisplatin combo, at 5 µM",23.5%
same,inhibition,[5]; [24],33.7%
same,inhibition,[5]; [25],23.2%
same,inhibition,"[5]; single agent, at 5 µM",31.3%
same,inhibition,"[6]; BGB IC20 combo, at 0.005 µM",-3.28%
same,inhibition,"[6]; BGB IC40 combo, at 0.005 µM",-14.7%
same,inhibition,"[6]; BGB IC40 combo, at 0.05 µM",-5.67%
same,inhibition,[6]; at 0.5 µM,-26.5% (inactive)
same,inhibition,"[6]; cisplatin combo, at 0.05 µM",-9.85%
same,inhibition,"[6]; cisplatin combo, at 0.5 µM",-33.8%
same,inhibition,"[6]; cisplatin combo, at 5 µM",-19.1%
same,inhibition,"[6]; measured here: 5 uM single agent, at 5 µM",-5.85%
same,inhibition,[7]; at 0.5 µM,-3.64% (inactive)
same,inhibition,[7]; [23],0.706%
same,inhibition,[7]; [26],-21.2%
same,inhibition,[7]; [27],-35.8%
same,inhibition,[8]; at 0.5 µM,15.7% (inactive)
same,inhibition,"[8]; measured here: with BGB IC20, at 0.5 µM",7.63%
same,inhibition,"[8]; measured here: with BGB IC20, at 5 µM",-0.396%
same,inhibition,"[8]; measured here: with cisplatin IC20, at 0.5 µM",4.78%
same,inhibition,"[8]; measured here: with cisplatin IC20, at 5 µM",9.69%
same,inhibition,"[8]; single agent, at 5 µM",38.8%
same,inhibition,[9]; at 0.5 µM,7.89% (inactive)
same,inhibition,"[9]; measured here: combination with BGB at IC20, at 0.5 µM",3.4%
same,inhibition,"[9]; measured here: combination with cisplatin at IC20, at 0.5 µM",15.6%
same,inhibition,[10]; at 0.5 µM,11.5% (inactive)
same,inhibition,"[10]; measured here: combo with BGB at IC20, at 0.5 µM",0.481%
same,inhibition,"[10]; measured here: combo with cisplatin at IC20, at 0.5 µM",19.9%
same,inhibition,[11]; at 0.5 µM,15.3% (inactive)
same,inhibition,"[11]; measured here: inhibition with BGB combination, at 0.05 µM",0.045%
same,inhibition,"[11]; measured here: inhibition with cisplatin combination, at 0.05 µM",15.1%
same,inhibition,[12]; at 0.5 µM,-0.5% (inactive)
same,inhibition,[12]; [26],14.1%
same,inhibition,[12]; [27],-1.82%
same,inhibition,[13]; at 0.5 µM,7.83% (inactive)
same,inhibition,"[13]; measured here: BGB combination, at 0.5 µM",-1.04%
same,inhibition,"[13]; measured here: BGB combination, at 5 µM",-5.11%
same,inhibition,"[13]; measured here: cisplatin combination, at 0.5 µM",9.17%
same,inhibition,"[13]; measured here: cisplatin combination, at 5 µM",11.5%
same,inhibition,"[14]; BGB combination, concentration series, at 5 µM",22.9%
same,inhibition,[14]; at 0.5 µM,12.5% (inactive)
same,inhibition,"[14]; cisplatin combination, concentration series, at 5 µM",17.8%
same,inhibition,[15],40.8% (inactive)
same,inhibition,[15]; measured here: combo with BGB IC20,29.7%
same,inhibition,[15]; measured here: combo with cisplatin IC20,52.2%
same,inhibition,[16]; at 0.5 µM,-12.2% (inactive)
same,inhibition,"[16]; cisplatin combination, at 0.5 µM",3.06%
same,inhibition,"[16]; cisplatin combination, at 5 µM",6.23%
same,inhibition,"[16]; measured here: BGB IC40 combination 0.05 uM, at 0.05 µM",-3.22%
same,inhibition,"[16]; single agent, at 5 µM",-30%
same,inhibition,[17]; at 0.5 µM,3.73% (inactive)
same,inhibition,"[17]; cisplatin combo, at 5 µM",7.03%
same,inhibition,"[17]; measured here: BGB IC40 combination, at 0.05 µM",-6.83%
same,inhibition,[17]; [26],19.3%
same,inhibition,"[17]; single agent, at 5 µM",-0.278%
same,inhibition,[18]; at 0.5 µM,-40.3% (inactive)
same,inhibition,[18]; [24],-43.6%
same,inhibition,[18]; [25],-38.6%
same,inhibition,"[18]; single agent, at 0.05 µM",-1.31%
same,inhibition,"[18]; single agent, at 5 µM",-32.2%
